Reference: PubChem BioAssay (NCI)
About 79,000 compounds went through this panel and 15% of them were active in at least one assay; those are over-represented in the sample as a whole. No stated cut-off is given here; in the data, active means growth inhibition above about 70%; inactive means the rest. Where a SMILES comes first, the peptide text is derived from it. [ ]: non-standard residue; d: D form. ξ: configuration not given here. ξH = NC(Cc1c[nH]cn1)C(=O)O

Experiments:
[1] = NCI Yeast Anticancer Drug Screen. Data for the rad50 strain (AID 155);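 further: 0% = growth of vehicle-only cultures of the same strain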; settings: S. cerevisiae rad50 strain growth inhibition; at 50.0 µM; stronger effect = higher value
Summary of the method: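 Growth of the mutant yeast was measured after compound exposure and referenced to vehicle-treated cultures.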

[2] = NCI Yeast Anticancer Drug Screen. Data for the mec2-1 strain (AID 157); settings: S. cerevisiae mec2-1 strain, at 50.0 µM, stronger effect = higher value
Summary of the method: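 Test agents were screened against the mec2-1 yeast strain, with defined DNA repair or cell cycle alteration. Growth was scored as inhibition against vehicle-only controls.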

[3] = NCI Yeast Anticancer Drug Screen. Data for the sgs1 mgt1 strain (AID 161);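 further: 0% = growth of cultures given vehicle only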; settings: S. cerevisiae sgs1 mgt1 strain, at 50.0 µM, stronger effect = higher value
Summary of the method: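 Test agents were incubated with a DNA-repair-mutant yeast strain. Growth was then read and compared against vehicle-treated controls.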

[4] = NCI Yeast Anticancer Drug Screen. Data for the cln2 rad14 strain (AID 165);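 further: 0% = growth equal to vehicle treated cultures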; settings: S. cerevisiae cln2 rad14 strain, at 50.0 µM, stronger effect = higher value
Summary of the method: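 Growth of compound-exposed yeast (cln2 rad14 genotype) measured and expressed as inhibition relative to vehicle.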

[5] = NCI Yeast Anticancer Drug Screen. Data for the bub3 strain (AID 167); settings: S. cerevisiae bub3 mutant strain, at 50.0 µM, stronger effect = higher value
Summary of the method: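 Whole-cell yeast assay. The mutant strain was incubated with compounds, and growth inhibition was determined by comparison with vehicle-treated cells.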

[6] = NCI Yeast Anticancer Drug Screen. Data for the mlh1 rad18 strain (AID 175); settings: S. cerevisiae mlh1 rad18 strain growth inhibition; at 50.0 µM; stronger effect = higher value
Summary of the method: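 In this whole-cell yeast screen, a strain with altered DNA damage repair is challenged with compound, and its growth is measured against matched vehicle-treated controls.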

Measured: growth inhibition

CCOC(=O)C(=O)C(/C(=N/N(C)C)C(=O)Nc1ccc(C)cc1C)c1nc2ccccc2[nH]c1=O (stereo unspecified)
inactive: [1] -21.7% | [2] -22.1% | [3] 3.8% | [4] 11.7% | [5] 1% | [6] 12.5%

CCOC(=O)CN1CCC(C(=O)OCC)CC1
inactive: [1] 7.75% | [2] -27% | [3] 20.6% | [4] 12.9% | [5] -3.05% | [6] 20.8%

Fc1ccc2cc3cccc[n+]3cc2c1
inactive: [1] 27.1% | [2] 7.05% | [3] 32.4% | [4] 14.4% | [5] 10.1% | [6] 2.35%

COc1cc([C@@H]2c3cc4c(cc3[C@H](OC3OC5COC(C(C)C)OC5C(O)C3O)C3COC(=O)[C@@H]32)OCO4)cc(OC)c1OC (stereo partly specified)
inactive: [1] 11.6% | [2] 46.7% | [3] 31% | [4] 3.2% | [5] 9.25% | [6] -41.8%

O=[N+]([O-])C1=C(c2ccccc2)SC(Br)=C(c2ccccc2)S1
inactive: [1] -1.2% | [2] 9.7% | [3] 3.2% | [4] -0.6% | [5] 3.35% | [6] 7.65%

CC1(C)NNC(=S)NC1=O
inactive: [1] -11.7% | [2] -13.6% | [3] -7.65% | [4] 17.1% | [5] -15.6% | [6] -5.5%

NCC(=O)NC(Cc1cnc[nH]1)C(=O)NCC(=O)O (stereo unspecified) (H-Gly-[ξH]-Gly-OH)
inactive: [1] -3.45% | [2] 7.9% | [3] -0.2% | [4] -31.6% | [5] 6.2% | [6] 5.15%

CCN(CC)Cc1cc2[nH]c3c4ccc(Cl)cc4ncc3c2cc1OC
inactive: [1] 23.8% | [2] 11.8% | [3] -6.15% | [4] -2.65% | [5] -45.5% | [6] -42.6%

O=C(O)CCCc1ccc2c(c1)-c1ccccc1S2=O (stereo unspecified)
inactive: [1] 0.65% | [2] 3.8% | [3] 1.25% | [4] -3.6% | [5] -4% | [6] 13.1%

N=c1nc2n(cc1F)[C@@H]1O[C@H](CO)[C@@H](O)[C@@H]1O2
inactive: [1] 13.4% | [2] -3.75% | [3] 4.3% | [4] 8.55% | [5] 12.6% | [6] -12.2%

CCCCC1SC(N)=NC1=O (stereo unspecified)
inactive: [1] 14.9% | [2] -2.35% | [3] 12.5% | [4] 53.2% | [5] 3.9% | [6] -17.7%

CCC(=O)OCCSCCOC(=O)CC
inactive: [1] 5.65% | [2] 5.65% | [3] -6.4% | [4] -10.3% | [5] -4.4% | [6] -15.8%

O=C(Nc1ccc(Cl)c(Cl)c1)C(Cl)Cl
inactive: [1] 23.5% | [2] 15.1% | [3] 50.5% | [4] 30.2% | [5] 39.1% | [6] 10.3%

CN(C)c1ccc(C(=N)c2ccc(N(C)C)cc2)cc1
inactive: [1] -3.85% | [2] 4.9% | [3] -6% | [4] -35.5% | [5] 5.45% | [6] -0.15%

CCCC[N+](C)(CCCC)CCCC
inactive: [1] 9.15% | [2] 9.65% | [3] 7.8% | [4] -1.15% | [5] 14.2% | [6] 3.3%

COC1OC(COC(c2ccccc2)(c2ccccc2)c2ccccc2)C2SC12 (stereo unspecified)
inactive: [1] 23.9% | [2] 10% | [3] -1.05% | [4] 14.2% | [5] 4.8% | [6] 17.6%

CC(=O)Oc1cc2c(cc1OC(C)=O)C1(C)CCC2(C)c2cc(OC(C)=O)c(OC(C)=O)cc21
inactive: [1] 1.6% | [2] 0.2% | [3] 3.6% | [4] 9.55% | [5] -2.7% | [6] 14.3%

CC(=O)OCC(C)Cc1ccccc1 (stereo unspecified)
inactive: [1] 6.35% | [2] 13.8% | [3] -0.25% | [4] 8.2% | [5] 1.9% | [6] -2.25%

CCc1cn(C2CC(CO)C(CO)S2)c(=O)[nH]c1=O (stereo unspecified)
inactive: [1] -5.5% | [2] -33% | [3] 7.85% | [4] -6.4% | [5] -8.55% | [6] -6.7%

O=c1nc(NCC23CC4CC(CC(C4)C2)C3)ccn1C1OC(CO)C(O)C1O (stereo unspecified)
inactive: [1] 21.8% | [2] -0.95% | [3] -8.1% | [4] 16.6% | [5] -4.95% | [6] -6.5%

C1CSCC2(COC2)CS1
inactive: [1] 13% | [2] 13.6% | [3] -9.65% | [4] 5% | [5] -1.55% | [6] 14.2%
